# Results published in publication PMC7862700, “An all-to-all approach to the identification of sequence-specific readers for epigenetic DNA modifications on cytosine”.
# Tests used:
# Assay in all cases: DAPPL (digital affinity profiling via proximity ligation, sequencing); 10 mM Tris-HCl pH 7.5, 50 mM NaCl, 1 mM DTT, 4% glycerol, room temperature, 30 min; GST-TFs on glutathione beads, 16-mer random dsDNA library, 0.1% formaldehyde crosslink after washing; high values mean tight binding
# FEV = target: T1, FEV (Homo sapiens, UniProt Q99581 1-238); conditions: protein: recombinant; tags: N-terminal GST; dsDNA, one strand shown
# T1 sequence: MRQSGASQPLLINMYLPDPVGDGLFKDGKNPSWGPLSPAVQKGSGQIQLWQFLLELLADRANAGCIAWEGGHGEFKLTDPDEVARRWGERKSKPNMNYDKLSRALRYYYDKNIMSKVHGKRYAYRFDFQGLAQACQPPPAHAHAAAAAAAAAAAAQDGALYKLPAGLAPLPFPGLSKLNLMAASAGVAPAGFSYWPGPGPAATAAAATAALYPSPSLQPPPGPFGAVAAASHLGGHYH
# Method in brief: (§1)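 Each value of binding signal is a hexamer's read frequency for a factor divided by the same hexamer's frequency in the tag-only sample. Barcoded, bead-captured GST fusions of human transcription factors made in yeast were pooled with that sample and incubated with 200 nmole of a random double-stranded 16-mer DNA library in Tris/NaCl/DTT/glycerol buffer at room temperature for 30 min. Washing, 0.1% formaldehyde crosslinking, proximity ligation, PCR and Illumina NextSeq500 sequencing followed.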
# ETV5 = ETV5 (Homo sapiens, UniProt P41161 1-510); conditions: protein: recombinant; tags: N-terminal GST; dsDNA, one strand shown
# ETV5, sequence (P41161 whole entry): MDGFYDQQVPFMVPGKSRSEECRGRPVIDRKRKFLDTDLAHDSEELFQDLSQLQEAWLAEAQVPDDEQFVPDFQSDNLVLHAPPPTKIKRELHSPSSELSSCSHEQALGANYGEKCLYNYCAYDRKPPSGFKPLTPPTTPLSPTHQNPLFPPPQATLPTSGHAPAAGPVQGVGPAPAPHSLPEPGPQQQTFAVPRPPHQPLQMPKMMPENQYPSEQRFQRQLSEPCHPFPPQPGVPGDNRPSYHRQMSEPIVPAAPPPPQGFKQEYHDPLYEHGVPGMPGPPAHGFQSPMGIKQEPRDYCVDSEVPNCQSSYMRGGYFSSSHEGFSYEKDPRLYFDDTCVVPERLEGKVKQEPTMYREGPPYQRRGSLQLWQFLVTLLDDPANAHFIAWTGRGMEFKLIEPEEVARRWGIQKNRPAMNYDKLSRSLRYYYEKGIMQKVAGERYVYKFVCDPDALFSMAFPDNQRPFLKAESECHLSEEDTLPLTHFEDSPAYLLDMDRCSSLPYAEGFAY
# Method in brief: as §1
# HSF1 = HSF1 (Homo sapiens, UniProt Q00613 1-529); conditions: protein: recombinant; tags: N-terminal GST; chain copies: 3; dsDNA, one strand shown
# HSF1, sequence (Q00613 whole entry): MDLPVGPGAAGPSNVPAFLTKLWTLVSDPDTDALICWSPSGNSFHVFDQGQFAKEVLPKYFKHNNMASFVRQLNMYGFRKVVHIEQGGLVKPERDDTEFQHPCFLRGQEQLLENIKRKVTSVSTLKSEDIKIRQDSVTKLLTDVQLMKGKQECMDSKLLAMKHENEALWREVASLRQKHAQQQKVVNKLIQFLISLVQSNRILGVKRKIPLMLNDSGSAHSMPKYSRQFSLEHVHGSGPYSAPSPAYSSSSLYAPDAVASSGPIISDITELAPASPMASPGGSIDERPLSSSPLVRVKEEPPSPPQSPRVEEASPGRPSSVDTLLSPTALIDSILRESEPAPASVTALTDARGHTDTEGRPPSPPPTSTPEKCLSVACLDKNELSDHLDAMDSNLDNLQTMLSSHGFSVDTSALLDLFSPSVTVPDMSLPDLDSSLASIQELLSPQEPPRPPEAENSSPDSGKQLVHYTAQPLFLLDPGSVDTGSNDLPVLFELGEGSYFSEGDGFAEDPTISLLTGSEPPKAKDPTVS
# Method in brief: as §1
# SPIC = target: T2, SPIC (Homo sapiens, UniProt Q8N5J4 1-248); conditions: protein: recombinant; tags: N-terminal GST; dsDNA, one strand shown
# T2 sequence: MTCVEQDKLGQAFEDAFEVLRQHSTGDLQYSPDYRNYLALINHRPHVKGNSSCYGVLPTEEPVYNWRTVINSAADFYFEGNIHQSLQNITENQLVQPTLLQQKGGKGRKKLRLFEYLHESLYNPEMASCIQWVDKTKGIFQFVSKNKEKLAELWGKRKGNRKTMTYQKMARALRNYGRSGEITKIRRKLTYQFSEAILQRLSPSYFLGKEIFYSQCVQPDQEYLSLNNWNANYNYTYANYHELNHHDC
# Method in brief: as §1
# ELF4 = ELF4 (Homo sapiens, UniProt Q99607 1-663); conditions: protein: recombinant; tags: N-terminal GST; dsDNA, one strand shown
# ELF4, sequence (Q99607 whole entry): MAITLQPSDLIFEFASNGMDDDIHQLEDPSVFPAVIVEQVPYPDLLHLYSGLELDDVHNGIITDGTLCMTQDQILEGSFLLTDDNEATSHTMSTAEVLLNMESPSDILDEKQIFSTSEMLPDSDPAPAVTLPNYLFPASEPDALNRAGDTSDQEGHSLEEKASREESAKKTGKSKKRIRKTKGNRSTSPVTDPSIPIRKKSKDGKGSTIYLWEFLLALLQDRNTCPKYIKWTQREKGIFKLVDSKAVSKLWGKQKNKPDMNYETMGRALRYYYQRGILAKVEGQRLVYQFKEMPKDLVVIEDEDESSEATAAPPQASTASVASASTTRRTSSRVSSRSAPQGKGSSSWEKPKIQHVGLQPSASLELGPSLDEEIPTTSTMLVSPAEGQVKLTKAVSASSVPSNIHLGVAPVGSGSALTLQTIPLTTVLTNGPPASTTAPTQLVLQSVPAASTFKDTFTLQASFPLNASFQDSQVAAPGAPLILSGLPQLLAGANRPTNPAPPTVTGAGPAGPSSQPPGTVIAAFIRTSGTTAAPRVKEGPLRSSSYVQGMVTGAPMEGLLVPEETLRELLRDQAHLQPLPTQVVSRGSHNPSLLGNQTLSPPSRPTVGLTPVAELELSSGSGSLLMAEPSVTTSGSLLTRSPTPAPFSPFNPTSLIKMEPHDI
# Method in brief: as §1
# ELK4 = target: T3, ELK4 (Homo sapiens, UniProt P28324-2 1-405); conditions: protein: recombinant; tags: N-terminal GST; dsDNA, one strand shown
# T3 sequence: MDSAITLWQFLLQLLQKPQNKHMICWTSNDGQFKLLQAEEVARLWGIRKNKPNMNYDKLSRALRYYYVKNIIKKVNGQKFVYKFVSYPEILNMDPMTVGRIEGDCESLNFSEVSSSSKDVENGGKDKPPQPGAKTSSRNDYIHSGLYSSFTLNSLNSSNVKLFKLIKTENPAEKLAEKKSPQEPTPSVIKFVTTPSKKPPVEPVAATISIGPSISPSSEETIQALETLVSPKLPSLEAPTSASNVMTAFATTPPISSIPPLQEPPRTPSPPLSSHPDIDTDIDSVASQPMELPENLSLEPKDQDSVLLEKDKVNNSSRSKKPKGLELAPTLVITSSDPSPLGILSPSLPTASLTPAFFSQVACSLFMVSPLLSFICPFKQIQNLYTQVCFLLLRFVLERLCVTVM
# Method in brief: as §1
# ETV2 = target: T4, ETV2 (Homo sapiens, UniProt O00321 1-342); conditions: protein: recombinant; tags: N-terminal GST; dsDNA, one strand shown
# T4 sequence: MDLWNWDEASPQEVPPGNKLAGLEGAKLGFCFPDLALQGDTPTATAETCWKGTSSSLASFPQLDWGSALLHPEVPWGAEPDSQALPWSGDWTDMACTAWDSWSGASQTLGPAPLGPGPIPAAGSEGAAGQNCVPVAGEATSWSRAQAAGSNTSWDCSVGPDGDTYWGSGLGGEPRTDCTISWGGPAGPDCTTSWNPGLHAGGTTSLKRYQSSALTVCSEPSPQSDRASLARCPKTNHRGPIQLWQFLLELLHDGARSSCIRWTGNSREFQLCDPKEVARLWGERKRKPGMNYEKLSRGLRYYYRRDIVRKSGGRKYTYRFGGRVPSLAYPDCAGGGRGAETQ
# Method in brief: as §1
# ELF3 = target: T5, ELF3 (Homo sapiens, UniProt P78545 1-371); conditions: protein: recombinant; tags: N-terminal GST; dsDNA, one strand shown
# T5 sequence: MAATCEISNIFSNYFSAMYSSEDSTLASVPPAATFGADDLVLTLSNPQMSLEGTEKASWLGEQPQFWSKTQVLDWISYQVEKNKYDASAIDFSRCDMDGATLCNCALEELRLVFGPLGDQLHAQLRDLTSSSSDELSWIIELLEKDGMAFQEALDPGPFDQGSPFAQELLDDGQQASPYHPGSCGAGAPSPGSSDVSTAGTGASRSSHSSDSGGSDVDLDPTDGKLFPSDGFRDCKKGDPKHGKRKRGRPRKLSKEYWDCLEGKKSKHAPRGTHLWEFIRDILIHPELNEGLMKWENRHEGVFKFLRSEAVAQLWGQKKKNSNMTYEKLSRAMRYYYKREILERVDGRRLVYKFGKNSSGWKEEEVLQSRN
# Method in brief: as §1
# CRX = CRX (Homo sapiens, UniProt O43186 1-299); conditions: protein: recombinant; tags: N-terminal GST; dsDNA, one strand shown
# CRX, sequence (O43186 whole entry): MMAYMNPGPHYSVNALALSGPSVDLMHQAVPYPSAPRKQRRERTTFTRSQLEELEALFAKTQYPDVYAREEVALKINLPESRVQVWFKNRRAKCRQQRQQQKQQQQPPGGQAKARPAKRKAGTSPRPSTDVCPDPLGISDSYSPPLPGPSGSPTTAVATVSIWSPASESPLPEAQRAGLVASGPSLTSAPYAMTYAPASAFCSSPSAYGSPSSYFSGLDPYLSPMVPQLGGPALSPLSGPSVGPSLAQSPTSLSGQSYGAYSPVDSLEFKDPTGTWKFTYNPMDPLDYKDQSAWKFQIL
# Method in brief: as §1
# ETV1 = ETV1 (Homo sapiens, UniProt P50549 1-477); conditions: protein: recombinant; tags: N-terminal GST; dsDNA, one strand shown
# ETV1, sequence (P50549 whole entry): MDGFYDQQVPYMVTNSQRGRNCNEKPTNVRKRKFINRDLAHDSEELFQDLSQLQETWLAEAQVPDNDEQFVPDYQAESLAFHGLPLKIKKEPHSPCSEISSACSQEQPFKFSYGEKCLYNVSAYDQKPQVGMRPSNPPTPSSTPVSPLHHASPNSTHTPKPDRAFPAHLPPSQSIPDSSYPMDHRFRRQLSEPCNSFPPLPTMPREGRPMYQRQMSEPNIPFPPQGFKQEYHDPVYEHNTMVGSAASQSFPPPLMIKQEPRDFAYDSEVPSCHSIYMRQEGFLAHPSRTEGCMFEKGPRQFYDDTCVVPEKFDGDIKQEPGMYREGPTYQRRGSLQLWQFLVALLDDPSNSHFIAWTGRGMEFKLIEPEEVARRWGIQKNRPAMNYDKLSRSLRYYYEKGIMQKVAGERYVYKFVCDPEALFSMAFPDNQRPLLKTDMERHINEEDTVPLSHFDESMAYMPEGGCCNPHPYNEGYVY
# Method in brief: as §1
# ERF = target: T6, ERF (Homo sapiens, UniProt P50548 1-548); conditions: protein: recombinant; tags: N-terminal GST; dsDNA, one strand shown
# T6 sequence: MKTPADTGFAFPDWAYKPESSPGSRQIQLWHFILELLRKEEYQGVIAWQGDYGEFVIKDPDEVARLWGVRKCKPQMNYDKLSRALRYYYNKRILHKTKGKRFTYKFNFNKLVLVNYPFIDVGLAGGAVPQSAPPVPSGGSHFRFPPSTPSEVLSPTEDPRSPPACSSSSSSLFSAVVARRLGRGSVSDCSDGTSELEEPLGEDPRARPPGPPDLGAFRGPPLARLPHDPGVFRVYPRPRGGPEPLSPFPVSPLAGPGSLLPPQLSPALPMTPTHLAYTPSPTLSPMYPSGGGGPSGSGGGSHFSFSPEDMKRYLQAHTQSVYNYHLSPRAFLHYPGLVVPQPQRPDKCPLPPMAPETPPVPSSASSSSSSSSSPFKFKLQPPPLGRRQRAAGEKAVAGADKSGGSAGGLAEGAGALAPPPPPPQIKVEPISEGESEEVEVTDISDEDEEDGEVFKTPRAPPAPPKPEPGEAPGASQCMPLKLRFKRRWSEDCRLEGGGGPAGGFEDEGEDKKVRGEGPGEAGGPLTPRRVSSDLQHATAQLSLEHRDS
# Method in brief: as §1
# ETV3L = target: T7, ETV3L (Homo sapiens, UniProt Q6ZN32 1-361); conditions: protein: recombinant; tags: N-terminal GST; dsDNA, one strand shown
# T7 sequence: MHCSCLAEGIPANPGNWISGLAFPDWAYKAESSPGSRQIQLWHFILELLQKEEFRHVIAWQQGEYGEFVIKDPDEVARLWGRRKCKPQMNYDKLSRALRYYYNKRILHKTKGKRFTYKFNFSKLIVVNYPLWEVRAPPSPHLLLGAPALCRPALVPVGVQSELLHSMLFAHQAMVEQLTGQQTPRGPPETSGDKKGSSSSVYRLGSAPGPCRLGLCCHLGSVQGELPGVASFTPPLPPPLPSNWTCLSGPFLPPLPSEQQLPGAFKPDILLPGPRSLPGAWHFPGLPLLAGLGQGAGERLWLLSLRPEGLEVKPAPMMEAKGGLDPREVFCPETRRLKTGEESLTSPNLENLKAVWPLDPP
# Method in brief: as §1
# ETS2 = target: T8, ETS2 (Homo sapiens, UniProt P15036 1-469); conditions: protein: recombinant; tags: N-terminal GST; dsDNA, one strand shown
# T8 sequence: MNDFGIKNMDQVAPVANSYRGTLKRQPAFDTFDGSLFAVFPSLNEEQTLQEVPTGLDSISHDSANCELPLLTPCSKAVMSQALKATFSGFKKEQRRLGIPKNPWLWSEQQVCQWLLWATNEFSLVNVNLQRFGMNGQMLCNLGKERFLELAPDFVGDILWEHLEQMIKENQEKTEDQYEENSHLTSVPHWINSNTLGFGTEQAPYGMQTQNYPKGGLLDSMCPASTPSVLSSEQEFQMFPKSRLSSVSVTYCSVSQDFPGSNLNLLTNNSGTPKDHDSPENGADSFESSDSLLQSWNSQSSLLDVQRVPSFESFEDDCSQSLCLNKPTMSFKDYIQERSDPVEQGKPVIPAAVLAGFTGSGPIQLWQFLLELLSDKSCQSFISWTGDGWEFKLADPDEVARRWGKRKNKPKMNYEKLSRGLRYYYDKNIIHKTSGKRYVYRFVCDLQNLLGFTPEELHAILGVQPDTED
# Method in brief: as §1
# SPDEF = target: T9, SPDEF (Homo sapiens, UniProt O95238 1-335); conditions: protein: recombinant; tags: N-terminal GST; dsDNA, one strand shown
# T9 sequence: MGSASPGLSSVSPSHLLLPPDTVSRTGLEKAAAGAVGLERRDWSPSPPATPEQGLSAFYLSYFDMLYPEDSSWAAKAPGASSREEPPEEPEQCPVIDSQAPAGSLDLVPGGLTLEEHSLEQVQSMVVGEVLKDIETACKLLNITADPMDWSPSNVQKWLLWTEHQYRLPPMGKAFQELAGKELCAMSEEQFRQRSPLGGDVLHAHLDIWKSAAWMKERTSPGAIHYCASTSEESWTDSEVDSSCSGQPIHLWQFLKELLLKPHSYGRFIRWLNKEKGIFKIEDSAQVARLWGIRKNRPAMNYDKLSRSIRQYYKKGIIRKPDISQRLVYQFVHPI
# Method in brief: as §1
# ETV7 = target: T10, ETV7 (Homo sapiens, UniProt Q9Y603 1-341); conditions: protein: recombinant; tags: N-terminal GST; dsDNA, one strand shown
# T10 sequence: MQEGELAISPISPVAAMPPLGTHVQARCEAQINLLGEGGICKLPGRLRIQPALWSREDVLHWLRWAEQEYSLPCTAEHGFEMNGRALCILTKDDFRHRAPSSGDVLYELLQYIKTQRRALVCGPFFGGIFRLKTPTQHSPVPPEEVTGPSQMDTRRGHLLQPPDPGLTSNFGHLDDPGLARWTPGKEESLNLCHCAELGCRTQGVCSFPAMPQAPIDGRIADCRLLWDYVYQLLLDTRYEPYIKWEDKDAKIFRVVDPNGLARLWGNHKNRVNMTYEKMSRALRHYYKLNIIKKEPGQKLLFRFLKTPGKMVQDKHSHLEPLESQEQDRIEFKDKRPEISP
# Method in brief: as §1
# ELF5 = target: T11, ELF5 (Homo sapiens, UniProt Q9UKW6-2 1-255); conditions: protein: recombinant; tags: N-terminal GST; dsDNA, one strand shown
# T11 sequence: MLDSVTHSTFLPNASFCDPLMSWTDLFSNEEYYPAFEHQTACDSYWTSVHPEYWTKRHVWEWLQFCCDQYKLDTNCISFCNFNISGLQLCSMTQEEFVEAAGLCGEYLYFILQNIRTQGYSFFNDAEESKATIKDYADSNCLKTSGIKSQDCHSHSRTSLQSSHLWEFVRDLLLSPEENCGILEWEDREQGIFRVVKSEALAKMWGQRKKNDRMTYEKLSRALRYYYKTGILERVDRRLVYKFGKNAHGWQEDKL
# Method in brief: as §1
# ETV3 = target: T12, ETV3 (Homo sapiens, UniProt P41162-2 1-143); conditions: protein: recombinant; tags: N-terminal GST; dsDNA, one strand shown
# T12 sequence: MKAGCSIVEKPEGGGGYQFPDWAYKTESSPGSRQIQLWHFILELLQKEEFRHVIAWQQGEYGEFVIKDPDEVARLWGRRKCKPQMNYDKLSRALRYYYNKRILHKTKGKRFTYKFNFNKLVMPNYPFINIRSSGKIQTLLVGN
# Method in brief: as §1
# ETV6 = ETV6 (Homo sapiens, UniProt P41212 1-452); conditions: protein: recombinant; tags: N-terminal GST; dsDNA, one strand shown
# ETV6, sequence (P41212 whole entry): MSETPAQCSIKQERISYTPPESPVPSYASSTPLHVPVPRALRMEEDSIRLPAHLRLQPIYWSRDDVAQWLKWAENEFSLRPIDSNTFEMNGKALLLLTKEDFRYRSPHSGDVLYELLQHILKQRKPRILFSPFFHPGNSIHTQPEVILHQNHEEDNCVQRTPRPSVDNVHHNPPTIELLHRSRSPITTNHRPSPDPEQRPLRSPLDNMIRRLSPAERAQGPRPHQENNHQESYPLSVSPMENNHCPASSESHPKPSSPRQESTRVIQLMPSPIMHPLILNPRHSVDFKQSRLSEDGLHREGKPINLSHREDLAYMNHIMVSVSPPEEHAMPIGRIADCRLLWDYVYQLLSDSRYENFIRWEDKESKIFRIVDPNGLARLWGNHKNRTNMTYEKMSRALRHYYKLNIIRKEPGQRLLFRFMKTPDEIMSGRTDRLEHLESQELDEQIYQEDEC
# Method in brief: as §1
sequence,measurement,setting,value
ATATTG,binding signal,FEV,"1.33 fold enrichment (6-mer frequency, TF over GST control)"
same,binding signal,ETV5,"1.37 fold enrichment (6-mer frequency, TF over GST control)"
same,binding signal,HSF1,"1.19 fold enrichment (6-mer frequency, TF over GST control)"
same,binding signal,SPIC,"1.41 fold enrichment (6-mer frequency, TF over GST control)"
same,binding signal,ELF4,"1.37 fold enrichment (6-mer frequency, TF over GST control)"
same,binding signal,ELK4,"1.24 fold enrichment (6-mer frequency, TF over GST control)"
same,binding signal,ETV2,"1.48 fold enrichment (6-mer frequency, TF over GST control)"
same,binding signal,ELF3,"1.25 fold enrichment (6-mer frequency, TF over GST control)"
same,binding signal,CRX,"1.28 fold enrichment (6-mer frequency, TF over GST control)"
same,binding signal,ETV1,"1.32 fold enrichment (6-mer frequency, TF over GST control)"
same,binding signal,ERF,"1.31 fold enrichment (6-mer frequency, TF over GST control)"
same,binding signal,ETV3L,"1.41 fold enrichment (6-mer frequency, TF over GST control)"
same,binding signal,ETS2,"1.36 fold enrichment (6-mer frequency, TF over GST control)"
same,binding signal,SPDEF,"1.43 fold enrichment (6-mer frequency, TF over GST control)"
same,binding signal,ETV7,"1.33 fold enrichment (6-mer frequency, TF over GST control)"
same,binding signal,ELF5,"1.34 fold enrichment (6-mer frequency, TF over GST control)"
same,binding signal,ETV3,"1.35 fold enrichment (6-mer frequency, TF over GST control)"
same,binding signal,ETV6,"1.42 fold enrichment (6-mer frequency, TF over GST control)"
